From PubChem BioAssay AID1347075 (National Center for Advancing Translational Sciences (NCATS), 2019)
The campaign covered roughly 400,000 compounds. About 5,500 (1.4%) were called active. Entries that show only a call come without a potency. About 9% were inconclusive and are not listed. The call rests on the fitted dose curve; in most records, active means well fitted cell-killing curve with a large enough effect; inconclusive means small, poorly fitted or top-dose-only effect, or effect the other way; inactive means flat fitted curve, though single readings scatter. For the sample, actives were picked, then their nearest neighbours and some compounds at random.
Potency means the concentration at half of the fitted maximal effect.

Assay: qHTS assay for MDR1-selective chemotherapeutics: Primary screen using the parental adenocarcinoma cell KB-3-1; further: nearly all actives have a fitted effect of over 60% in size
Settings: KB-3-1 viability, CellTiter-Glo ATP luminescence, 72 h; series mostly up to 46.1 µM
Procedure, shortened: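 Here the drug-naive KB-3-1 line serves as comparator for MDR sub-line selectivity; cells received compound titrations, 72 h at 37 °C, then CellTiter-Glo readout.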
For CCOc1ccc2nc(N3CCC(C(=O)Nc4cc(C)ccc4C)CC3)sc2c1, the Potency was “inactive”. With CCc1ccccc1N1CN(Cc2ccco2)CNC1=S the Potency was “inactive”. For COc1ccccc1NC(=O)C1=C(C)Nc2ncnn2C1c1sccc1C (stereo unspecified), the Potency was “inactive”. In the case of CCN(CCCNC(=O)c1c(C)oc2ncn(CC(C)C)c(=O)c12)Cc1ccccc1, the Potency is reported as “inactive”. For Cc1noc(C)c1COC(=O)COc1ccc(-c2ccccc2)cc1, the Potency was “inactive”. With COc1ccc(NC(=O)CCCN2C(=O)CCn3nc(-c4cn(C)c5ccccc45)cc32)cc1OC the Potency was “inactive”. For COc1cc2ccccc2cc1C(=O)Nc1cccc(-c2nc3ccccc3o2)c1, the Potency was “inactive”. For Cc1ccc(C(=O)C[n+]2cc(-c3ccccc3)n3c2CCCCC3)cc1, the Potency was 8.2 µM (active). For COc1ccc(S(=O)(=O)Nc2cc(C)on2)cc1NC(C)=O, the Potency was “inactive”. In the case of Cc1cccc(NC(=O)c2ccc([N+](=O)[O-])o2)c1, the Potency is reported as 9.2 µM (active). For CC1Cc2ccccc2N1S(=O)(=O)c1ccc(Cl)nc1 (stereo unspecified), the Potency was “inactive”. In the case of CCN(CC)c1ccc(/C=N/NC(=O)c2cnccn2)c(O)c1, the Potency is reported as 0.731 µM (active). In the case of O=C1N(Cc2ccccc2)c2ccc(Cl)cc2C1(O)c1c[nH]c2ccccc12 (stereo unspecified), the Potency is reported as “inactive”. In the case of Cc1ccc(C(=O)COC(=O)C(Cc2c[nH]c3ccccc23)NC(=O)c2ccc(Br)cc2)cc1 (stereo unspecified), the Potency is reported as “inactive”. With O=C(Nc1ncc([N+](=O)[O-])s1)C1COc2ccccc2O1 (stereo unspecified) the Potency was 16.4 µM (active). In the case of CCN(CCCNC(=O)Cn1ncc2c([nH]c3ccccc32)c1=O)c1cccc(C)c1, the Potency is reported as “inactive”. For Cc1ccc(C(CC(=O)O)Nc2nc(N3CCCCC3)nc(N3CCCCC3)n2)cc1 (stereo unspecified), the Potency was “inactive”. For Cc1ccc(C(=O)N/C(=C/c2ccc(-c3cccc([N+](=O)[O-])c3)o2)C(=O)NCCCN(C)C)cc1, the Potency was “inactive”. With COc1ccc(/C=C2\N=C3CCCN3C2=O)cc1 the Potency was “inactive”. For CC(C)Sc1oc(-c2cccs2)nc1S(=O)(=O)c1ccc(Cl)cc1, the Potency was “inactive”. With CCN(CC)C(=O)CSc1nnc(CNc2ccc(F)cc2)n1Cc1ccco1 the Potency was “inactive”. In the case of CCOC(=O)c1c(NC(=O)c2cc(-c3ccc(Cl)cc3)on2)sc2c1CCCC2, the Potency is reported as “inactive”. For CN(C)S(=O)(=O)N1CCC(Oc2cccc(C(=O)NCCCC3CCCC3)c2)CC1, the Potency was 14.6 µM (active). For CCN(CCCNC(=O)c1cc2c(=O)n(CC)c3ccccc3c2s1)Cc1ccccc1, the Potency was “inactive”. In the case of Cc1cccc(NC(=O)CCn2c(=O)oc3ccccc32)c1, the Potency is reported as “inactive”. With CC(=O)Nc1ccc(NC(=O)c2cc3sccc3n2Cc2ccc(F)cc2)cc1 the Potency was “inactive”. With CCOc1ccc(NC(=O)Cn2c(C)ccc(C#N)c2=O)cc1 the Potency was “inactive”. In the case of CCOC(=O)c1ccccc1NC(=O)CCc1c(C)nc2c(c1C)c(=O)n(C)c(=O)n2C, the Potency is reported as “inactive”. For COc1ccccc1CNC(=O)c1ccc(NC(=O)N2CC(C)Sc3ccccc32)cc1 (stereo unspecified), the Potency was “inactive”. In the case of COc1ccc2c(C)c(CCC(=O)NCc3ccc(OC)c(OC)c3)c(=O)oc2c1, the Potency is reported as “inactive”. For Cc1ccc(-c2nn(CCC(=O)Nc3ccc(Cl)c(Cl)c3)c(=O)c3ccccc23)cc1, the Potency was “inactive”. With CCCc1c(-c2ccccc2F)ncn1Cc1ccccc1OC the Potency was 20.6 µM (active). With OC(CBr)CN1CCCCC1 (stereo unspecified) the Potency was “inactive”. With O=C(NN=Cc1ccccc1O)NN=Cc1ccccc1O the Potency was 14.6 µM (active). With CCN(CC)CCCC(C)Nc1ccnc2cc(Cl)ccc12 (stereo unspecified) the Potency was 10.3 µM (active). In the case of O=S(=O)(NCC(c1ccccc1)N1CCc2ccccc21)c1ccccc1 (stereo unspecified), the Potency is reported as “inactive”. For CCC(=O)Nc1cccc(-c2nc3cc(C)ccc3o2)c1, the Potency was “inactive”. In the case of Cc1cccc2sc(N(CCCN(C)C)C(=O)CCS(=O)(=O)c3ccccc3)nc12, the Potency is reported as 20.6 µM (active). In the case of CCOC(=O)C1=CC[C@@H](c2ccccc2)N(S(=O)(=O)c2ccc(C)cc2)[C@H]1c1ccc(CC)cc1, the Potency is reported as “inactive”. For CCC(=C/c1sc2ccc3ccccc3c2[n+]1C)/C=C1\Sc2ccc3ccccc3c2N1C, the Potency was 9.2 µM (active). With Cc1cc(N2CCN(c3cccc(C(F)(F)F)c3)CC2)n2nc(-c3ccccc3)nc2n1 the Potency was “inactive”. For Cc1ccc(NC(=O)COC(=O)C2CC2)cc1S(=O)(=O)N1CCOCC1, the Potency was “inactive”. For CCCCOc1ccc(C(=O)Nc2cccc(-c3nc4ccccc4o3)c2C)cc1, the Potency was “inactive”. In the case of COc1ccc(-c2nn(CC(=O)Nc3ccccc3F)c3c2cnc2ccc(F)cc23)cc1, the Potency is reported as “inactive”. With CC(=O)c1cccc(Nc2ccc3cc(S(=O)(=O)N4CCC(C)CC4)ccc3n2)c1 the Potency was “inactive”. With NCCCNC(=S)NCCCN(Cc1ccc(Cl)cc1)c1ccc(Br)cn1 the Potency was “inactive”. In the case of Cc1cccc(NC(=O)Cn2cc(S(=O)(=O)Cc3ccccc3Cl)c3ccccc32)c1, the Potency is reported as “inactive”. For Nc1c(C(=O)NCc2ccccc2)nnn1Cc1cccc(Cl)c1, the Potency was 20.6 µM (active). In the case of NC(=O)C1CCN(c2ncc(-c3ccc(Cl)cc3)s2)CC1, the Potency is reported as “inactive”. With CCOc1ccc2nc(N3CCCC(C(=O)Nc4cc(C)ccc4C)C3)sc2c1 (stereo unspecified) the Potency was “inactive”. For COc1ccc(Cc2nc3ccc(C(=O)NCc4ccccc4Cl)cc3o2)cc1, the Potency was “inactive”. In the case of CC(Sc1nnc2c(n1)C1CCC2(C)C1(C)C)C(=O)Nc1ccccc1 (stereo unspecified), the Potency is reported as “inactive”. With CCOC(=O)c1cc(-c2sc(NC(=O)c3ccccc3)nc2C)n(Cc2ccccc2)n1 the Potency was 23.1 µM (active). With CSc1nc(-c2ccccc2)nc(C(Cl)Cl)n1 the Potency was 2.91 µM (active). For CN(Cc1ccccc1)c1ccc(/C=C/c2ccnc3ccccc23)cc1, the Potency was “inactive”. In the case of CCN(C(=O)c1sc2cc(OC)ccc2c1Cl)c1ccccc1, the Potency is reported as 20.6 µM (active). In the case of COc1ccc(-c2nn3c(=O)cc(CN4CCN(C(=O)c5ccc(OC)c(OC)c5)CC4)nc3s2)cc1, the Potency is reported as “inactive”. With COc1ccc(N2CCN(S(=O)(=O)c3ccc4c(c3)CC(=O)N4)CC2)cc1 the Potency was “inactive”. With Cc1ccc(S(=O)(=O)c2nc(-c3cccs3)oc2N2CCCCC2)cc1 the Potency was “inactive”. With CCOC(=O)c1ccc(NC(=O)c2c(NCc3cccc(OC)c3)sc3c2CCC3)cc1 the Potency was “inactive”. With COc1ccc(NC(=O)CSc2nccn2Cc2ccc3c(c2)OCO3)cc1 the Potency was “inactive”. In the case of O=C(C[n+]1ccncc1)c1ccc2c(c1)CCCC2, the Potency is reported as “inactive”. With COc1ccc(-c2c(C)nn3c(N4CCC(C(=O)NCCC(C)C)CC4)cc(C)nc23)cc1OC the Potency was “inactive”. With NC(=O)C1CCN(c2cc(-c3ccc4c(c3)OCCCO4)ncn2)CC1 the Potency was “inactive”. In the case of O=C(O)c1ccc(CSc2nc3cccnc3n2Cc2cccc(F)c2)cc1, the Potency is reported as “inactive”. For CCCCCn1c(=O)[nH]c2cc(C(=O)NCCN(C)CCCC)ccc2c1=O, the Potency was “inactive”. In the case of CCn1c(/C=C/Nc2ccccc2)[n+](CC)c2ccc(C(=O)OCC(F)(F)F)cc21, the Potency is reported as 18.4 µM (active). In the case of COc1ccc(Cn2c(=O)sc3ccccc32)cc1OC, the Potency is reported as 14.6 µM (active). With CCOc1ccc(OCC)c(NS(=O)(=O)c2ccc3[nH]c(=O)ccc3c2)c1 the Potency was “inactive”. With COc1ccc(-c2cc(-c3nc(-c4cc(OC)c(OC)c(OC)c4)no3)[nH]n2)c(OC)c1 the Potency was “inactive”. In the case of CCS(=O)(=O)N1CCC(n2c(C)nc3cccnc32)CC1, the Potency is reported as “inactive”. For CCCNC(=O)C1CCC(Cn2c(=O)c3sccc3n(Cc3ccccc3F)c2=O)CC1 (stereo unspecified), the Potency was “inactive”. In the case of N#Cc1ccc(OCC(=O)Nc2nc(-c3ccccn3)cs2)cc1, the Potency is reported as 16.4 µM (active). In the case of CC1=C(C(=O)OCc2ccc(C)cc2)C(c2c(Cl)cccc2Cl)CC(=O)N1 (stereo unspecified), the Potency is reported as “inactive”. In the case of Cc1nc2c(c(C)nn2-c2ccccc2)c(C)c1CCC(=O)NCCc1ccc(Cl)cc1, the Potency is reported as “inactive”. With Cc1ccc2cccc(NC(=O)C(C)Oc3ccc(C)c(C)c3)c2n1 (stereo unspecified) the Potency was “inactive”. In the case of CCC(C)[C@H]1COCCS(=O)(=O)N1Cc1ccc(C)cc1 (stereo partly specified), the Potency is reported as “inactive”. With COc1cc(CNC(=O)c2cc3n(n2)CCCN(Cc2cccc(F)c2)C3=O)cc(OC)c1OC the Potency was “inactive”. In the case of CC(C)(C)n1nc(Cc2cccc3ccccc23)c(C#N)c1N, the Potency is reported as “inactive”. In the case of Cc1nn(-c2ccccc2)c(C)c1NC(=O)COC(=O)c1cc(Cl)ccc1O, the Potency is reported as “inactive”. For COc1ccccc1NC(=O)C1=C(C)Nc2nc3ccccc3n2C1c1cccs1 (stereo unspecified), the Potency was 3.26 µM (active). For O=C(NC1CCN(C(=S)Nc2ccc(Cl)cc2)CC1)C1CCCCC1, the Potency was “inactive”. For COc1ccccc1CN1CCN(Cc2cc(OC)c(OC)cc2OC)CC1, the Potency was “inactive”. With CCS(=O)(=O)c1ncc(N(Cc2ccc(F)cc2)Cc2ccco2)c(C(=O)Nc2cc(C)ccc2C)n1 the Potency was “inactive”. With O=C(Nc1nnc(Cc2ccc(Cl)cc2)s1)c1cccnc1 the Potency was “inactive”. In the case of COc1ccc(NS(=O)(=O)c2ccc(NC(C)=O)cc2)cc1OC, the Potency is reported as 14.6 µM (active). For CCN(Cc1ccccc1)Cc1c(O)ccc2c(=O)c(-c3ccc(Cl)cc3Cl)coc12, the Potency was “inactive”. For NS(=O)(=O)c1ccc(CNC(=O)c2cccc(S(=O)(=O)N3CCc4ccccc43)c2)cc1, the Potency was “inactive”. In the case of CCc1ccc(NC(=O)c2cc3c(=O)n(Cc4cccnc4)ccc3nc2C)cc1, the Potency is reported as “inactive”. In the case of CCc1ccccc1NC(=O)/C(=C/c1ccccc1)c1ccccc1, the Potency is reported as “inactive”. In the case of COc1cccc(CNC(=O)C(=O)NCC(c2cccs2)S(=O)(=O)c2ccccc2)c1 (stereo unspecified), the Potency is reported as “inactive”. With CCC1CN(S(=O)(=O)c2cc(-c3cc(C)no3)ccc2C)c2cc(C)ccc2O1 (stereo unspecified) the Potency was “inactive”. In the case of Cc1ccc(-c2ccc(CN3C(C(C)C)C(=O)N(Cc4cn(CCC5OCCO5)nn4)CCS3(=O)=O)cc2)cc1 (stereo unspecified), the Potency is reported as 18.4 µM (active). With COc1ccccc1NC(=O)c1cc(N2C(=O)C3C4CCC(C4)C3C2=O)ccc1Cl (stereo unspecified) the Potency was “inactive”. In the case of Cc1ccc(Cn2cc(CN3CC(N4CCN(C)CC4)CS3(=O)=O)nn2)cc1 (stereo unspecified), the Potency is reported as “inactive”. In the case of Cc1ccccc1OCCSc1nc2ccc(NC(=O)c3ccco3)cc2s1, the Potency is reported as “inactive”.
